Hits are enriched below; roughly 12% of the tested compounds scored in any of these assays.
Pf growth 96h = inhibits malaria parasite growth, 96 h | Potency, µM (highest dose often 28.7 µM), for inactives: at the top dose activity change, negative = inhibition, most hits filed as inhibitors | AID 504834 | 320,000 tested, 6.9% active | P. falciparum luciferase reporter growth, 96 h; note: % is set by controls: 0 for no effect and ±100 for the full control effect
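Readout is luminescence from an integrated firefly luciferase in P. falciparum. Red cells, 2% hematocrit and 0.05% parasitemia final, were cultured with compound through two parasite generations (96 hours) at 37 C, 5% CO2.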
Pf growth 48h = P. falciparum growth inhibition at 48 hours (one generation). Potency, µM (series often up to 28.7 µM), without a hit: at the top dose activity change, negative = inhibition, most hits filed as inhibitors. AID 504832. P. falciparum luciferase growth in erythrocytes, 48 h. 310,000 tested, 5.9% active; note: % is set by controls: 0 for no effect and ±100 for the full control effect
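Compounds are pin-transferred into medium, infected erythrocytes (2% hematocrit, 0.1% parasitemia final) are added, and plates sit one parasite generation at 37 C in 5% CO2. Detection reagent is then added and luminescence measured.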
AmpC no deterg = AmpC beta-lactamase inhibition without detergent | 330,000 tested, 0.52% active | AmpC nitrocefin hydrolysis, absorbance 480 nm, 0.0001% Triton | Potency, µM (titrated, usually from 57.1 µM), without a hit: at the highest dose activity change, negative = inhibition, most hits filed as inhibitors | P00811;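 note: plate controls were no compound for no effect and no enzyme for full effect; nearly all actives have a fitted effect of over 20% in size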
Target sequence (P00811 whole entry, looked up): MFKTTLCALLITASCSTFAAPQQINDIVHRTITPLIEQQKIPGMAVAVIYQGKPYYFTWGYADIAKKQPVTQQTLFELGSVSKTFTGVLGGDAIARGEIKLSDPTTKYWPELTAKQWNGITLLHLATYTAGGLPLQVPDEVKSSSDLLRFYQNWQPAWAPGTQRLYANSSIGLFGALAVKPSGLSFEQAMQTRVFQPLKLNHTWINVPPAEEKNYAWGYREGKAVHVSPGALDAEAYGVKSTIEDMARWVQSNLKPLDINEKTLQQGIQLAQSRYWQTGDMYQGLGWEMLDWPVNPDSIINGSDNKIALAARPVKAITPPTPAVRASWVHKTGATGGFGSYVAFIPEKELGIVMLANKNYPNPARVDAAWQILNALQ
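AmpC (5.3 nM in the dispensed reagent) in 20 mM phosphate pH 7.0 with 0.01% (detergent screen) or 0.0001% Triton X-100 was preincubated with compounds for 15 min at room temperature. Nitrocefin was then added from an 800 uM solution, and hydrolysis was followed at 480 nm.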
AmpC detergent = AmpC beta-lactamase inhibition with detergent present; P00811; AmpC hydrolysis of nitrocefin, absorbance 480 nm, 0.01% Triton; Potency, µM (top dose mostly 114 µM), for inactives: at the top dose activity change, negative = inhibition, usual class: inhibitors; 370,000 tested, 0.041% active; AID 485294;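 note: 0% = no-compound wells and -100% = no-enzyme wells; nearly all actives have a fitted effect of over 25% in size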
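20 mM phosphate pH 7.0 + 0.01% (detergent screen) or 0.0001% Triton X-100; 5.3 nM AmpC reagent; cpd preinc 15 min RT; nitrocefin (800 uM stock) to start; A480 q20 s × 4 min; Activity was normalised to no-enzyme and no-compound control wells.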
Sm TGR block = blocks Schistosoma mansoni thioredoxin glutathione reductase. Q962Y6. purified TGR, DTNB reduction, TNB absorbance 405 nm. Potency, µM (doses to about 114 µM), for the others: at the highest dose activity change, negative = inhibition, usual class: inhibitors. 360,000 tested, 3% active. AID 485364; note: % is set by controls: 0 for no effect and ±100 for the full control effect; nearly all actives have a fitted effect of over 60% in size
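Kinetic colorimetric format: TGR-catalysed, NADPH-driven DTNB reduction monitored via TNB absorbance. Enzyme dispensed at 20 nM; compound exposure 15 min at room temperature before reaction start.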
SARS PLpro yeast = inhibitors of SARS-CoV papain-like protease in yeast; S. cerevisiae expressing SARS-CoV PLpro, growth rescue; Potency, µM (doses to about 32.9 µM), without a hit: at the highest dose activity, positive = growth rescue, usual class: activators; 330,000 tested, 0.19% active; calls by dose curve; note: 0% is about no effect; nearly all actives have a fitted effect of over 55% in size
* hit, by the source's call. Unless noted, calls come from the whole dose curve; as a rule, active = well fitted curve in the direction sought with a large enough effect; inconclusive = small, poorly fitted or top-dose-only effect, or another doubt; inactive = no such curve, though single readings can be large; an effect the other way counts as inactive or inconclusive. Potency is the fitted concentration of half-maximal effect.

Results for CC(=C/c1ccccc1)/C=N/NC(=O)c1cccs1 ?
Pf growth 96h: -66%; Pf growth 48h: 254%; AmpC no deterg: -34%; AmpC detergent: -3%; Sm TGR block: 12%; SARS PLpro yeast: -1%

Results for CCOC(=O)c1ccc(N2C(=O)c3n[nH]c(-c4ccco4)c3C2c2ccccc2OC)cc1 (stereo not given) ?
AmpC detergent: 1%; Sm TGR block: -3%

What do the screens show for `CCOCCCNc1ncnc2c1[nH]c1ccccc12`?
Pf growth 96h: inconclusive; Pf growth 48h: 10µM*; AmpC no deterg: -25%; AmpC detergent: -1%; Sm TGR block: 10%; SARS PLpro yeast: -1%

What do the screens show for `N/C(=N\S(=O)(=O)c1cccs1)c1ccccc1Cl`?
Pf growth 96h: inconclusive; Pf growth 48h: 48%; AmpC no deterg: -7%; AmpC detergent: -1%; Sm TGR block: 0%; SARS PLpro yeast: 0%

Results for COc1ccc(N/C(N)=N/c2nc(C)cc(C)n2)c(OC)c1 ?
Pf growth 96h: 7%; Pf growth 48h: -11%; AmpC no deterg: -22%; AmpC detergent: 4%; SARS PLpro yeast: 0%

What do the screens show for `Cc1ccc(NC(=O)C(OC(=O)c2cc(C)oc2C)c2ccccc2)cc1` (stereo not given)?
Pf growth 96h: inconclusive; Pf growth 48h: 5%; AmpC no deterg: -38%; AmpC detergent: -14%; Sm TGR block: -4%; SARS PLpro yeast: -24%

How did CCOc1ccccc1CNC(=O)c1cnc2sc(N3CCOCC3)nn2c1=O do in these assays?
AmpC detergent: -3%; Sm TGR block: 1%

Results for CCCCCCSc1cc(-c2nc3ccc(C)cn3c2NCc2ccccc2)ccc1OC ?
Pf growth 96h: 10µM*; Pf growth 48h: 4.1µM*; AmpC no deterg: 4%; AmpC detergent: -3%; Sm TGR block: 4%; SARS PLpro yeast: -5%

Results for CCOC(=O)c1c(-c2ccccc2)oc2ccc(N(C(C)=O)S(=O)(=O)c3ccc(CC)cc3)cc12 ?
AmpC detergent: 13%; Sm TGR block: 9%

What do the screens show for `Cc1nn(C(=O)COc2ccccc2Br)c(C)c1Sc1ccccc1`?
AmpC detergent: -7%; Sm TGR block: 0%

Results for O=C(c1ccccc1)c1cnc[nH]1 ?
Pf growth 96h: 18%; Pf growth 48h: 16%; AmpC no deterg: -1%; AmpC detergent: 0%; Sm TGR block: 0%; SARS PLpro yeast: 2%

Results for CCOC(=O)c1oc2ccccc2c1CSc1nnnn1-c1ccc(OC)cc1 ?
Pf growth 96h: 12µM*; Pf growth 48h: 5%; AmpC no deterg: -11%; AmpC detergent: inconclusive; Sm TGR block: -1%; SARS PLpro yeast: 0%

How did O=S(=O)(c1ccc(-c2n[nH]c(=S)o2)cc1)N1CCCCC1 do in these assays?
Pf growth 96h: -9%; Pf growth 48h: 12%; AmpC no deterg: -19%; AmpC detergent: -8%; Sm TGR block: -9%; SARS PLpro yeast: 1%

How did Cc1cc(C)c(NC(=O)c2cccs2)c(C)c1NC(=O)c1cccs1 do in these assays?
Pf growth 96h: 36%; Pf growth 48h: -4%; AmpC no deterg: -27%; AmpC detergent: 4%; Sm TGR block: 18%; SARS PLpro yeast: -2%

How did CCCCC(O)(c1ccc(F)cc1)C(CN1CCOCC1)c1ccc(Cl)cc1 (stereo not given) do in these assays?
Pf growth 96h: 43%; Pf growth 48h: 1.9µM*; AmpC no deterg: 170%; AmpC detergent: -8%; Sm TGR block: -1%; SARS PLpro yeast: -9%

Results for N#C/C(=C\c1c(N(Cc2ccccc2)Cc2ccccc2)nc2ccccn2c1=O)C(N)=O ?
Pf growth 96h: inconclusive; Pf growth 48h: 4.7µM*; AmpC no deterg: 170%; AmpC detergent: -7%; Sm TGR block: -12%; SARS PLpro yeast: 28%

How did COc1ccc(N2CCN(C(=O)c3cccc(NC(=O)c4nsc5ccccc45)c3)CC2)cc1 do in these assays?
AmpC detergent: -2%; Sm TGR block: -2%

How did CCc1ccc2c(c1)C1(NN=C(c3ccc(C)cc3)S1)C(=O)N2 (stereo not given) do in these assays?
Pf growth 96h: inconclusive; Pf growth 48h: 0.41µM*; AmpC no deterg: -39%; AmpC detergent: -2%; Sm TGR block: -28%; SARS PLpro yeast: -116%

What do the screens show for `COc1cccc(-c2cc(C(=O)Nc3c(C)nn(Cc4ccccc4)c3C)no2)c1`?
Pf growth 96h: inconclusive; Pf growth 48h: inconclusive; AmpC no deterg: 122%; AmpC detergent: -7%; Sm TGR block: 11%; SARS PLpro yeast: -24%

How did CCCC(=O)N(Cc1cc2cccc(C)c2[nH]c1=O)c1ccccc1OC do in these assays?
Pf growth 96h: -13%; Pf growth 48h: 12µM*; AmpC no deterg: 14%; AmpC detergent: 1%; Sm TGR block: 7%; SARS PLpro yeast: -4%

What do the screens show for `COc1ccc(C(=O)Nc2ccccc2C(=O)Nc2ccncc2)cc1`?
Pf growth 96h: -7%; Pf growth 48h: 10µM*; AmpC no deterg: -15%; AmpC detergent: 2%; Sm TGR block: 2%; SARS PLpro yeast: -1%

What do the screens show for `O=C1NCN(c2ccccc2)C12CCN(CCCOc1ccc(F)cc1)CC2`?
Pf growth 96h: -15%; Pf growth 48h: 17µM*

How did COc1cc(NC(=O)c2cnc(N)s2)cc(C(=O)Nc2cccc(C(F)(F)F)c2)c1 do in these assays?
Pf growth 96h: 3.3µM*; Pf growth 48h: 2.6µM*; AmpC no deterg: -39%; AmpC detergent: -8%; Sm TGR block: 10%; SARS PLpro yeast: 3%

Screening results (PubChem BioAssay)
